Bioassay records as filed in PubChem BioAssay.
GLP-1R agonist = GLP-1 receptor (human) agonism; P43220; HEK293 GLP-1R CRE-luciferase, luminescence, 4-6 h; cells express a hypersensitive GLP-1R form; Potency, µM (top dose mostly 45.6 µM), without a hit: at the highest dose activation, actives largely listed as activators; 0.007% of 380,000 active; further: potency means the concentration at half of the fitted maximal effect; % of control where 0% means no effect
Target sequence (P43220 whole entry, looked up): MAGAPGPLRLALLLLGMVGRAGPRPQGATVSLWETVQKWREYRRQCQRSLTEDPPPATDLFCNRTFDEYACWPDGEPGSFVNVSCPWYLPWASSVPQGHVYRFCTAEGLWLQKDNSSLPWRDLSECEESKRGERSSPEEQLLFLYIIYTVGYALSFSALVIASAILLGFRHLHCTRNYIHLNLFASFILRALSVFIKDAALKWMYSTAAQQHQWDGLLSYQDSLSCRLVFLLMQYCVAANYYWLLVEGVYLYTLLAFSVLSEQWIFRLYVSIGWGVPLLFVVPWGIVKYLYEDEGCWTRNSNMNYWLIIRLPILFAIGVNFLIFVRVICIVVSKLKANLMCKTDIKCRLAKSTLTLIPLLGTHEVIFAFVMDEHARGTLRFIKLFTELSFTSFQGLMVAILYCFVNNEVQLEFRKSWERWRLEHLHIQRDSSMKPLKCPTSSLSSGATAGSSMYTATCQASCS
GLP-1R inv ag = acts as inverse agonist at human GLP-1 receptor; Potency, µM (titrated, usually from 38.3 µM), inactives show at the top dose activity change, negative = inhibition, usual class: inhibitors; HEK293 GLP-1R CRE-luciferase, luminescence, 24 h; GLP-1R form is constitutively active; 1.6% of 410,000 active; further: potency means the concentration at half of the fitted maximal effect; on the % scale 0 is the no-effect control and ±100 the full control effect; nearly all actives have a fitted effect of over 55% in size
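Luminescence readout: a drop in cAMP-driven luciferase signal flags inverse agonism at a constitutively active GLP-1R stably expressed in HEK293. Compound exposure lasted 24 hr at 37 deg C, 5% CO2.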
LDHA block = inhibitors of human lactate dehydrogenase A; P00338; purified LDHA, NADH/diaphorase-resazurin fluorescence; stronger effect = lower value; activity change, % (values are at about 110 or 230 µM); 0.15% of 480,000 active; AID 1347041; in the data active means activity change below about -30%; inconclusive means mostly about -25% to -30%;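 further: plate controls were DMSO wells for no effect and wells without enzyme for full effect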
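Human LDH5 (2 nM) was incubated with 0.06 mM NADH and 0.2 mM pyruvate for 5 min at room temperature in Tris pH 7.4. Remaining NADH was coupled through diaphorase/resazurin, and resorufin fluorescence was read at 0 and 20 min.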
p53 reactivation = restores transcriptional activity of mutant p53. Potency, µM (highest dose often 92.2 µM), for inactives: at the top dose activity change, positive = activation, hits mostly activators. H1299 p53-A138V BP100-luciferase reporter, luminescence, 24 h. 0.063% of 320,000 active; further: potency means the concentration at half of the fitted maximal effect; % of control where 0% means no effect; nearly all actives have a fitted effect of over 45% in size
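H1299 (p53-null), stable ts p53-A138V + BP100-Luc; 1000 cells/well, Opti-MEM/10% FBS; cpd 4 pt, 1:5; 24 h, 37 deg C, 5% CO2; detection reagent 10 min RT; luminescence.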
ClpP mod = qHTS Assay for Activators of ClpP | 1.9% of 340,000 active | purified B. subtilis ClpP, FRET peptide cleavage, 20 min | ATP-dependent Clp protease proteolytic subunit (Bacillus subtilis (strain 168)), P80244 | Potency, µM (top dose mostly 57.5 µM), without a hit: at the highest dose activity change, negative = active; active means well fitted falling curve with a large enough effect; inconclusive means small, poorly fitted or top-dose-only effect; inactive means no such curve, though single readings can be large or run the other way; further: potency means the concentration at half of the fitted maximal effect; the source files actives as falling curves though it sought activators and does not explain the sign; nearly all actives have a fitted effect of over 65% in size
Target sequence (P80244 whole entry, looked up): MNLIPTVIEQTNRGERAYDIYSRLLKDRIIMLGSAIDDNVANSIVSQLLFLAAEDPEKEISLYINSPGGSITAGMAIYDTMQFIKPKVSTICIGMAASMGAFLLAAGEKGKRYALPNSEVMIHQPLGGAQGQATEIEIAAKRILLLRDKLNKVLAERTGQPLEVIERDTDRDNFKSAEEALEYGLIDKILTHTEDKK
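ClpP 10 microg/mL final, pH 8 Tris/KCl buffer with BSA, glycerol, Tween-20; compound pinned in; FRET-FV substrate; RT 20 min; Ex320/Em430; ΔFRET vs ADEP 5.8 microM, DMSO, no enzyme.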
HEK293 tox = cytotoxicity in counter-screen for GLP-1R inverse agonists; HEK293 cAMP-luciferase reporter cells, luminescence, 24 h; Potency, µM (highest dose often 38.3 µM), inactives show at the top dose activity change, negative = inhibition, usual class: inhibitors; 0.13% of 410,000 active;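 further: loss of luciferase light is scored as toxicity; potency means the concentration at half of the fitted maximal effect; on the % scale 0 is the no-effect control and ±100 the full control effect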
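Luminescence readout: signal drop marks cytotoxicity. Plated cells grew 12 h at 37 °C, 5% CO2, received 23 nL compound for 24 h, then got luciferase reagent, read after 12 min at RT.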
* hit, by the source's call; ! = repeats disagree. Only some compounds are listed: those with a hit (about 2.9% of all), similar ones and a draw of the others. Unless noted, the call rests on the fitted dose curve; in most records, active means well fitted curve in the direction sought with a large enough effect; inconclusive means small, poorly fitted or top-dose-only effect, or another doubt; inactive means no such curve, though single readings can be large; an effect the other way counts as inactive or inconclusive.

Cn1c(SCC(=O)N2CCN(c3ccccc3)CC2)nnc1-c1cc2ccccc2o1 was read as GLP-1R agonist 2.3%, GLP-1R inv ag 0.0%, LDHA block -8.9, p53 reactivation 5.0%, ClpP mod -7.7% and HEK293 tox 10.3%.
Screening Cc1cccc(NC(=O)C2(C)CC3c4ccccc4C2c2ccccc23)c1C (centres undefined) returned GLP-1R agonist -14.0%, GLP-1R inv ag 10µM*, LDHA block -1.9, p53 reactivation -7.4%, ClpP mod -2.2% and HEK293 tox 9.8%.
Fc1cnc(N2CCN(c3ccccc3)CC2)nc1N1CCN(c2ccccc2)CC1 was read as GLP-1R agonist -6.3%, GLP-1R inv ag 31.7%, LDHA block -13.2, p53 reactivation -11.0%, ClpP mod 31.6µM* and HEK293 tox 1.4%.
C/C(N)=C(/C#N)C(=O)CSc1nc2scc(-c3ccccc3)c2c(=O)n1C was read as GLP-1R agonist 6.7%, GLP-1R inv ag 12.4%, LDHA block -11.9, p53 reactivation -0.7% and HEK293 tox 11.1%.
COc1ccccc1C1(CC(=O)O)CCOC(C(C)C)C1 (centres undefined) was read as GLP-1R agonist 5.0%, GLP-1R inv ag -2.7%, LDHA block -3.7, p53 reactivation -6.2%, ClpP mod -4.6% and HEK293 tox 13.2%.
Screening O=C(C1CCCN(C2CC(=O)N(c3ccc(F)cc3)C2=O)C1)N1CCCC1 (centres undefined) returned GLP-1R agonist -0.4%, GLP-1R inv ag 16.3%, LDHA block -2.0, p53 reactivation -4.3%, ClpP mod -7.6% and HEK293 tox 5.7%.
FC(F)(F)c1ccc(C2[C@H]3CN(Cc4cccnc4)[C@H](c4ccccc4)C34CC2(c2cccnc2)C4)cc1 (some centres undefined) was read as GLP-1R agonist -3.9%, GLP-1R inv ag 11.2µM*, LDHA block 0.9, p53 reactivation -11.6%, ClpP mod -0.4% and HEK293 tox inconclusive.
`COc1cc2[nH]c(=O)n(CCCC(=O)NCCc3ccccc3)c(=O)c2cc1OC` gave GLP-1R agonist -3.6%, GLP-1R inv ag 30.4%, LDHA block -7.9, p53 reactivation 10.4%, ClpP mod -0.9% and HEK293 tox 8.2%.
Screening COc1ccc(NC(=O)C(=O)NCC2CCCN2S(=O)(=O)c2cc(C)ccc2C)cc1 (centres undefined) returned GLP-1R agonist -3.7%, GLP-1R inv ag 3.98µM*, LDHA block 1.4, p53 reactivation -5.3%, ClpP mod 0.8% and HEK293 tox inconclusive.
For Cc1ccc2sc(N(CCN(C)C)C(=O)c3ccc(S(=O)(=O)N4CC(C)OC(C)C4)cc3)nc2c1C (centres undefined) the results were GLP-1R agonist -1.4%, GLP-1R inv ag inconclusive, LDHA block -3.1, p53 reactivation 17.5%, ClpP mod -0.9% and HEK293 tox -10.8%.
Screening C[C@H](CO)N1C[C@H](C)[C@@H](CN(C)S(=O)(=O)c2ccccc2C#N)OCc2cn(nn2)CCCC1=O returned GLP-1R agonist -3.3%, GLP-1R inv ag 3.5%, LDHA block -2.4, ClpP mod 1.8% and HEK293 tox 5.2%.
`CCN(C(=O)c1ccc2c(SCC(=O)O)c3c(nc2c1)CCC3)c1cc(Cl)ccc1OC` gave GLP-1R agonist -4.3%, GLP-1R inv ag -17.7%, LDHA block -1.2, p53 reactivation -8.3%, ClpP mod -0.2% and HEK293 tox -0.5%.
CC(C)NC(=O)C(Sc1ccccc1)c1ccccc1 (centres undefined) was read as GLP-1R agonist 1.5%, GLP-1R inv ag -23.8%, LDHA block -0.9, p53 reactivation -4.5%, ClpP mod -2.0% and HEK293 tox 15.2%.
CCC(=O)Nc1ccc(-c2cc(-c3ccccc3)nc(-c3ccc(NC(=O)CC)cc3)n2)cc1 was read as GLP-1R agonist -7.2%, GLP-1R inv ag inconclusive, LDHA block -1.7, p53 reactivation -7.0%, ClpP mod inconclusive and HEK293 tox inconclusive.
Screening CC(=O)c1ccc(NC(=O)C(C)n2nc(-c3ccccc3)c3cc(Cl)ccc32)cc1 (centres undefined) returned GLP-1R agonist -6.4%, GLP-1R inv ag 6.31µM*, LDHA block 1.2, p53 reactivation -2.0%, ClpP mod -12.6% and HEK293 tox -28.5%.
`CC(C)OC(=O)/C(C#N)=C/c1c[nH]c2ccccc12` gave GLP-1R agonist 1.8%, GLP-1R inv ag -22.6%, LDHA block -32.5*!, p53 reactivation inconclusive, ClpP mod inconclusive and HEK293 tox -28.6%.
Screening Cc1nn2c(C(F)(F)F)cc(-c3ccc(OC(C)C)cc3)nc2c1C#N returned GLP-1R inv ag 7.1%, LDHA block -3.9, ClpP mod 5.01µM* and HEK293 tox 9.5%.
Screening COc1ccc(-c2ccc(-c3noc(C(C)C)n3)c(OC)n2)cc1 returned GLP-1R agonist 16.9%, GLP-1R inv ag -27.2%, LDHA block 3.4, p53 reactivation 12.0%, ClpP mod 56.3% and HEK293 tox 30.9%.
For COc1ccc(Nc2nc(N3CCN(S(C)(=O)=O)CC3)nc3ccccc23)c(OC)c1 the results were GLP-1R agonist 7.8%, GLP-1R inv ag 24.6%, LDHA block -2.9, p53 reactivation 7.3% and HEK293 tox -13.3%.
`COc1ccc(NC(=O)CCCSc2nc(-c3ccco3)cc(C(F)(F)F)n2)cc1OC` gave GLP-1R agonist 8.5%, GLP-1R inv ag 11.2µM*, LDHA block -2.2, p53 reactivation -6.4%, ClpP mod -0.3% and HEK293 tox -8.5%.
CC(C)CC(=O)Nc1ccc(C(=O)NN2C(=O)c3ccccc3C2=O)cc1 was read as GLP-1R agonist -3.3%, GLP-1R inv ag 16.7%, LDHA block -9.1, p53 reactivation -0.8%, ClpP mod 31.6µM* and HEK293 tox 4.1%.
Cc1ccc(Cn2nc(C)cc2C(=O)Nc2ccccc2Cl)cc1 was read as GLP-1R agonist 37.9%, GLP-1R inv ag -26.6%, LDHA block -15.1, p53 reactivation inconclusive and HEK293 tox 8.1%.
For CCOC(CNC(=O)c1ccc2c(c1)ncn2-c1cccc(F)c1)OCC the results were GLP-1R agonist 3.4%, GLP-1R inv ag 6.9%, LDHA block -5.2, p53 reactivation -2.7% and HEK293 tox -12.6%.
COc1ccc(C2Nc3ccccc3C(=O)N2Cc2ccccc2)cc1COc1ccccn1 (centres undefined) was read as GLP-1R agonist 8.9%, GLP-1R inv ag 3.4%, LDHA block 3.4, p53 reactivation -6.1%, ClpP mod 25.1µM* and HEK293 tox -1.5%.
For CCOc1ccc(S(=O)(=O)NCc2ccc(OC)cc2)c2cccnc12 the results were GLP-1R agonist -2.6%, GLP-1R inv ag 18.3%, LDHA block -3.3, p53 reactivation -11.0%, ClpP mod -5.6% and HEK293 tox 4.9%.
